Laboratory results as given in PubChem BioAssay AID2654 (Johns Hopkins Ion Channel Center, 2010).
Potency and affinity values are given separately. Calls of active or inactive are those of the source.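 How the source made its calls: active means increase of the KCNQ2 potassium channel current at -35 mV by at least one tested dose; inactive means no tested dose increases that current.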

Target: Potassium voltage-gated channel subfamily KQT member 2 (Rattus norvegicus) (UniProt O88943)
Assay: retigabine-insensitive KCNQ2 potentiators, concentration-response, dose response, cell-based, retigabine-insensitive compounds (AID 2654)
Settings: KCNQ2-CHO cells, automated patch clamp current potentiation; at 30 µM (top of the series)

Sequence of Potassium voltage-gated channel subfamily KQT member 2 (Rattus norvegicus) (O88943 whole entry, looked up): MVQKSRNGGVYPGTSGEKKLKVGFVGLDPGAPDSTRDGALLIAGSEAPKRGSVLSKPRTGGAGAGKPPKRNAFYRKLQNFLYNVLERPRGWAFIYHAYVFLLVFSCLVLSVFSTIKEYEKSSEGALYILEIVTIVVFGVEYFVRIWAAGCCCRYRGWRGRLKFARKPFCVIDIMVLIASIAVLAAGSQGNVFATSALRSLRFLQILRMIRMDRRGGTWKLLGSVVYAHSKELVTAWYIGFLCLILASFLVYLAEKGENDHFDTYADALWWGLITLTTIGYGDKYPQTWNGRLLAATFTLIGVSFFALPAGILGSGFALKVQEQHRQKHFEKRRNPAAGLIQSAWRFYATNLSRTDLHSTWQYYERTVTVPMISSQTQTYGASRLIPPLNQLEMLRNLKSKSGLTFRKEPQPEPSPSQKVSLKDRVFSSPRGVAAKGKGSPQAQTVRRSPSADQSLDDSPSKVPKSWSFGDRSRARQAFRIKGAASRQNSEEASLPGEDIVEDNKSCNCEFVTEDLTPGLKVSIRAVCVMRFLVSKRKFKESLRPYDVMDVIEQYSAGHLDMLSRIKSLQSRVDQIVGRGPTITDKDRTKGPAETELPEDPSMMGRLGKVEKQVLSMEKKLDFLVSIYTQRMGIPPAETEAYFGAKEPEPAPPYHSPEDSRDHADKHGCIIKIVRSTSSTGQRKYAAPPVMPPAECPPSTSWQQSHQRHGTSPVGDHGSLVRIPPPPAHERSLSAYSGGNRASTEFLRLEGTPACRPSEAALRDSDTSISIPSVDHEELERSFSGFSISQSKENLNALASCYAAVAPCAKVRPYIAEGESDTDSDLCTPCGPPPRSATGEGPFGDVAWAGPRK

Structure (SMILES)	outcome	potentiation
Cc1cc(NC(=O)Nc2cccc(F)c2)cnc1Cl	inactive	
S=C(NCC1CCCCC1)Nc1cccnc1	inactive	
O=C(Nc1cccnc1)N1CCOCC1	inactive	
O=C(NCc1ccc(Cl)cc1Cl)Nc1nccs1	inactive	
Cc1ccc(C)c(NC(=O)Nc2cccnc2)c1	inactive	
COc1cccc(NC(=S)Nc2cccnc2)c1	inactive	
S=C(Nc1cccnc1)NC1CCCCCCC1	inactive	
COc1ccc(C)cc1NC(=O)Nc1cccnc1	inactive	
COc1cccc(NC(=O)Nc2cccnc2)c1	inactive	
COc1nccc(NC(=O)Nc2cccc(F)c2)n1	inactive	
O=C(NCC(F)(F)F)Nc1cccnc1	inactive	
COc1ccc(Cl)cc1NC(=S)Nc1cccnc1	inactive	
Cc1c(Cl)cccc1NC(=O)Nc1cccnc1		102
Cc1ccc(NC(=O)Nc2cccnc2)c(C)c1	inactive	
O=C(Nc1cccnc1)Nc1ccc2c(c1)OCCO2	inactive	
Cc1nc(F)ccc1NC(=O)Nc1cccc(F)c1	inactive	
Cc1ccc(Cl)cc1NC(=S)Nc1cccnc1	inactive	
O=C(Nc1cccnc1)Nc1ccc2c(c1)CCC2		103
CC(CCc1ccccc1)NC(=S)Nc1cccnc1 (stereo not drawn)	inactive	
S=C(NCc1ccco1)Nc1cccnc1	inactive	
O=C(Nc1cccnc1)Nc1ccc(Cl)c(Cl)c1	inactive	
Fc1ccc(NC(=S)Nc2cccnc2)c(F)c1F	inactive	
O=C(Nc1cccc(Cl)c1)N(CC1CC1)c1cccnc1	inactive	
Fc1ccc(NC(=S)Nc2cccnc2)cc1	inactive	
S=C(Nc1ccc(Cl)cc1)Nc1cccnc1	inactive	
Cc1ccc(Cl)cc1NC(=O)Nc1cccnc1	inactive	
Cc1cc(NC(=O)NCc2ccc(Cl)cc2Cl)cnc1Br	inactive	
S=C(NCc1ccccc1)Nc1cccnc1	inactive	
